# Screening data as filed in PubChem.
# Shown are actives, neighbours in structure and some others; about 1.5% of the full set was active somewhere.
# AID504770: growth inhibitors of E. coli YBA685 in a screen for V. cholerae RctB (chromosome II replication) inhibitors; E. coli YBA685 rctB-dependent plasmid, OD600 growth, 3 h; hits give low values; actives 0.27% (n = 130,000); z-score (test concentration not listed); in the data active means z-score below about -2, passing the limit was not always enough
# MbtI inh: inhibitors of Mycobacterium tuberculosis siderophore enzyme MbtI. purified MbtI enzyme, fluorescence intensity read-out. actives 0.89% (n = 100,000). inhibition, % (no concentration beside the values). P9WFX0; in the data active means inhibition mostly above about 56%, no sharp cut-off; inactive means mostly below about 77%
# MenB inh: Mtb MenB enzyme inhibition | P9WNP5 | MenB enzyme assay, absorbance read-out | inhibition, % (concentration not given with the values) | actives 0.43% (n = 100,000); in the data active means inhibition above about 21%, passing the limit was not always enough
# PV pol inh: inhibitors of poliovirus RNA polymerase binding and polymerization | P03300 | actives 0.66% (n = 150,000) | AID 588519 | % elongation, % (compound at 16.7 µg/mL) | poliovirus polymerase elongation, fluorescence polarization; hits give low values; in the data active means % elongation below about 90%
# Target sequence (P03300 1749-2209 limits assumed): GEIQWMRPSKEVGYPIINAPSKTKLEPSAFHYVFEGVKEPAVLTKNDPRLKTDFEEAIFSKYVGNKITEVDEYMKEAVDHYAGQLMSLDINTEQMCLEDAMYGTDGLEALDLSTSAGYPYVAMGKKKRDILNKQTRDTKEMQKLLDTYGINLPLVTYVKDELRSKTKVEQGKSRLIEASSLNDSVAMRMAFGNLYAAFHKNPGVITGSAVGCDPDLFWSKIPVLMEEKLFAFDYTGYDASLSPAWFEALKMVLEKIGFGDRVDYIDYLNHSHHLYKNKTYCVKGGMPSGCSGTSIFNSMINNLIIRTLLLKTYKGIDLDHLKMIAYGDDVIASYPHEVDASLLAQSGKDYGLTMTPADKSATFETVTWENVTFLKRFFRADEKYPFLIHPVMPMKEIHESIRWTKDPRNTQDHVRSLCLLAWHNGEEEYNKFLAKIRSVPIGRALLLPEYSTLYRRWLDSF
# Hits are given with their value; i = inactive; nt = no result given.
SMILES,AID504770,MbtI inh,MenB inh,PV pol inh
CC(=O)NC(NC(C)=O)c1ccc2c(c1)OCO2,i,i,31,i
CC(C)n1cn[nH]c1=S,i,59,i,i
O=C(COCc1cc(-c2ccco2)on1)NCC1CCCO1 (centres undefined),i,i,i,i
CC1=CC(c2ccccc2)=C(C#N)C(=S)C1CC(=O)c1cccs1 (centres undefined),i,nt,i,85
COc1ccc(N2Cc3ccccc3C2=NC(=O)c2ccncc2)cc1,i,i,nt,i
NC(=O)CSc1nc2c(c(=O)n1CCc1ccccc1)SCC2,i,i,i,i
NC(=O)C1CCN(c2nc(C3CC3)nc3c2nnn3Cc2ccccc2Cl)CC1,i,i,52,i
Cc1ccccc1Nc1nc(N)nc(Cn2cnc3sc4c(c3c2=O)CCC4)n1,i,i,i,i
CCOC(=O)c1ccc(NC(=O)CCc2c(C)nc3c(-c4ccc(F)cc4)c(C)nn3c2C)cc1,nt,nt,nt,i
O=C(O)c1cc(=O)c2ccccc2[nH]1,i,i,i,i
O=C(CCCc1nnc2n3nc(-c4ccccc4)nc3c3ccccc3n12)NCc1ccco1,i,i,i,i
C1=CC(c2cccs2)CC1 (centres undefined),i,i,nt,i
Nn1c(SCc2ccccc2)n[nH]c1=S,i,70,i,i
CC(=O)Oc1c(O)ccc2c(C)cc(=O)oc12,i,i,i,i
CCCN(CCC)CCCNC(=O)c1cc2c(-c3ccc(OC)c(OC)c3)nn(C)c2s1,nt,nt,nt,83
CC(C)Cn1cc(NC(=O)Nc2cccc(C(F)(F)F)c2)c2ccccc2c1=O,nt,nt,nt,70
CCOC(=O)c1ccc(NC(=O)c2cnc3c(-c4ccc(F)cc4)c(C)nn3c2C)cc1,nt,nt,nt,51
COc1cc(Cl)c(C)cc1NC(=S)N(Cc1ccccc1C)CC1CCC(C(=O)O)CC1 (centres undefined),i,52,i,i
COC(=O)CCCNc1ccc(C(F)(F)F)cc1N,i,nt,nt,nt
CC(=NCCSCc1nc[nH]c1C)c1c(C)[nH]n(-c2nc3ccccc3s2)c1=O,i,i,i,i
CC1C(=O)NN=C1C(=O)N/N=C/c1ccc(OC(=O)c2ccco2)cc1 (centres undefined),i,i,i,i
CCCN(CCC)C(=O)Nc1cn(CC(C)C)c(=O)c2ccccc12,i,i,i,i
CC(C)(C(=O)Nc1ccc2c(c1)OCO2)C(=O)Nc1ccc2c(c1)OCO2,i,i,41,i
Cc1ccnc(NS(=O)(=O)c2ccc(NC(=O)c3ccc(C)c(C)c3)cc2)n1,nt,nt,nt,i
O=S(N=C(c1ccccc1)c1ccccc1)c1ccccc1 (centres undefined),i,68,i,i
SMILES,AID504770,MbtI inh,MenB inh,PV pol inh
COc1cccc(N(Cc2nnc3n2CCCCC3)C(=O)Nc2ccccc2)c1,nt,nt,nt,i
FC(F)(F)c1ccc(=S)[nH]c1,i,93,i,i
COC(=O)c1c(NC(=O)CCCOc2ccc(C(C)(C)C)cc2)sc2c1C(C(=O)OC)CC2 (centres undefined),nt,nt,nt,62
O=C(Oc1cc(Cl)cc(Cl)c1)c1ccno1,-2.5,nt,nt,nt
Cc1ccccc1NC(=O)c1sc(N)c(C(N)=O)c1C,i,87,i,i
CCCN(CCC)CCNC(=O)c1cc2c(-c3ccc(Cl)cc3)nn(C)c2s1,nt,nt,nt,i
c1ccc2sc(SN3CCOCC3)nc2c1,i,84,i,i
CCN1C(=O)/C(=C\c2ccc(C(C)C)cc2)SC1=S,i,i,i,i
COc1cc2c(C(=O)N3CCN(c4ccccc4C)CC3)c(C)oc2cc1Br,i,i,i,i
CC(C)c1cc(N)on1,-2.2,i,i,i
Clc1ccc(OCCn2ccnc2)c(Br)c1,-2.7,i,i,i
NC(=O)c1c(NC(=O)/C=C/c2cccs2)sc2c1CCCC2,i,53,i,i
COc1ccc(/C=C(\C#N)C(N)=S)cc1,i,i,i,i
N#CC(C#N)=NNc1ccc(SC(F)F)cc1,-3.4,i,i,i
Cc1nnc2sc(-c3cccc(NC(=O)c4cccc(F)c4)c3)nn12,i,i,i,i
CCOC(OCC)n1c(=S)n(C(OCC)OCC)c2ccccc21,i,94,i,83
CCCCNC(=O)CN1CCN(Cc2cccc(OCC)c2OC)CC1,i,i,i,88
O=C(CSc1nc2ccccc2s1)c1ccccc1,i,nt,nt,nt
Cc1sc2nc(CCl)[nH]c(=O)c2c1-c1ccccc1,i,82,nt,89
C=CCn1c(N2CCOCC2)nc2ccccc21,i,i,i,i
O=C1c2ccccc2C(=O)N1CCCc1nn2c(-c3cccnc3)nnc2s1,i,64,i,i
Cn1ccnc1S/C=C/C(=O)c1ccc(Cl)cc1,i,59,i,i
O=C1C=CC(=NS(=O)(=O)c2ccc(F)cc2)C=C1,i,98,i,i
COc1ccc(OC)c(CNC(=O)CSc2c3c(nc4cc(Cl)ccc24)CCCC3)c1,nt,nt,nt,74
CC(=O)Nc1ccc(C(=O)OCC(=O)Nc2ccc(F)c(F)c2)cc1,i,i,nt,i
SMILES,AID504770,MbtI inh,MenB inh,PV pol inh
O=C(O)CSC(=S)Nc1cccnc1,i,nt,nt,nt
Clc1cc(N2CCOCC2)ncn1,i,i,i,i
COC(=O)OC1C=CS(=O)(=O)C1 (centres undefined),i,i,nt,nt
N#C/C(=C/c1ccc(-c2cc(C(=O)O)ccc2Cl)o1)C(=O)NCCc1c[nH]c2ccccc12,i,i,i,i
C/C(=N\N)c1c(-c2ccccc2)c2cc(Cl)ccc2[nH]c1=O,i,i,i,i
CC(C)n1c(SCC(=O)Nc2ccccc2)nc2ccccc2c1=O,i,i,i,i
O=C(O)C1CC(c2ccc(F)cc2)=NO1 (centres undefined),i,nt,i,84
CCCn1c(SCC(=O)N2CCCC2)nnc1C(C)C,-3.1,i,i,i
O=C1NC(=O)N(C2CCCCC2)C(=O)/C1=C/c1ccc(Br)cc1,i,i,i,i
O=c1[nH]c(-c2cccnc2)nc2ccccc12,i,nt,nt,nt
COc1cc(/C=C/C(=O)N2CCC(C)CC2)ccc1OCc1c(C)noc1C,i,i,i,i
CC(C)(C)c1nc(N2CCN(C(=O)c3ccco3)CC2)c2nnn(Cc3ccccc3Cl)c2n1,i,i,24,i
Cn1c(N/C(=C\C(=O)c2cccs2)C(F)(F)F)nc2ccccc21,-2.7,i,nt,i
Cc1nnn(C23CC4CC(CC(C(=O)O)(C4)C2)C3)n1,i,i,i,i
Cc1cc(C)nc(S/C=C/C(=O)c2ccc(Cl)cc2)n1,i,i,i,i
Cc1ccc(C(=O)O)o1,i,i,nt,i
CSc1nc(-c2ccco2)nn1C(=O)c1ccccc1,i,i,i,i
CCc1c(C)nc(SCCOc2ccc(OC)cc2)[nH]c1=O,i,nt,nt,nt
CCn1cc(C(=O)O)c(=O)c2cc(F)c(N3CCN(C(=S)Nc4ccc5c(c4)OCO5)CC3)cc21,-3,i,i,i
CC(=O)Oc1ccc(-c2ccccc2)cc1,i,i,i,i
CCOC(=O)c1c(CN2CCOCC2)n(C)c2ccc(O)cc12,i,nt,i,68
Cc1cccn2c(=O)c(/C=C(\C#N)C(=O)N3CCOCC3)c(Oc3ccccc3)nc12,i,i,i,i
CN(C)C(=S)Nc1ccc2c(c1)OCO2,i,92,i,i
NC1(N)OC(CN2C(=O)c3ccccc3C2=O)CS1 (centres undefined),i,i,i,i
c1ccc(-c2nc(N3CCCCC3)c3ccccc3n2)cc1,i,i,33,i
CCC1CCc2sc(-c3n[nH]c(=S)n3C)cc2C1 (centres undefined),i,i,i,i
CCCCNC(=O)Cn1c(=O)sc2ccccc21,i,i,i,i
Cc1cc(OC(=O)/C=C/c2ccc(F)cc2)cc(=O)o1,i,i,i,84
